Experiments:
Experiment in all cases: DAPPL (digital affinity profiling via proximity ligation, sequencing); 10 mM Tris-HCl pH 7.5, 50 mM NaCl, 1 mM DTT, 4% glycerol, room temperature, 30 min; GST-TFs on glutathione beads, 16-mer random dsDNA library, 0.1% formaldehyde crosslink after washing; high values mean tight binding
FEV = biological target: T1, FEV (Homo sapiens, UniProt Q99581 1-238); conditions: protein: recombinant; tags: N-terminal GST; dsDNA, one strand shown
T1 sequence: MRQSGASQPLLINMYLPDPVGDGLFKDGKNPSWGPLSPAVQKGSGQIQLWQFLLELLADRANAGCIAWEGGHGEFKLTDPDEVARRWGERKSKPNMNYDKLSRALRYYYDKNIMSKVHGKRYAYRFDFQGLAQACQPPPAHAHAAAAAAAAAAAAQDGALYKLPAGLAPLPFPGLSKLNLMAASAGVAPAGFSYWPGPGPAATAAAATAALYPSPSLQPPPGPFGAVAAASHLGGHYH
In short: (§1)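 Binding signal is each hexamer's read frequency for a factor divided by its frequency in the tag-only sample. The factors were GST-fused human transcription factors from yeast, captured on glutathione beads, DNA-barcoded and pooled with that sample. Pools were incubated with 200 nmole of a random double-stranded 16-mer DNA library in Tris/NaCl/DTT/glycerol buffer at room temperature for 30 min, then washed, crosslinked with 0.1% formaldehyde, proximity-ligated with BsaI/T4 ligase (1 h, 37 °C), PCR-amplified and sequenced on an Illumina NextSeq500.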

ETV5 = ETV5 (Homo sapiens, UniProt P41161 1-510); conditions: protein: recombinant; tags: N-terminal GST; dsDNA, one strand shown
Chain of ETV5 (P41161 whole entry): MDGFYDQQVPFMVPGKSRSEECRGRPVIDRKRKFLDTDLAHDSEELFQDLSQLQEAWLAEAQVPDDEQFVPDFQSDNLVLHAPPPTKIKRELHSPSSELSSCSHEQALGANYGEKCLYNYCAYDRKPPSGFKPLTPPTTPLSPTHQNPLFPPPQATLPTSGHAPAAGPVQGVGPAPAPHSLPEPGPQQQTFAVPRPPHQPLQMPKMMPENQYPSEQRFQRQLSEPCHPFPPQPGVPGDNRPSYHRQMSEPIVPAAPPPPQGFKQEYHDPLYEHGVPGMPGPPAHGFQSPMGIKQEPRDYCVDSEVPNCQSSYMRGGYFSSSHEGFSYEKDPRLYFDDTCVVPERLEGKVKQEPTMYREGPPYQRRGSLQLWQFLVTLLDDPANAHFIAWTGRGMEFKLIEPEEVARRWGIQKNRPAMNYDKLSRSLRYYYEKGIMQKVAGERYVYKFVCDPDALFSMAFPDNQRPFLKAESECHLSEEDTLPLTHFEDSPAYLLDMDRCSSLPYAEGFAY
In short: as §1

HSF1 = HSF1 (Homo sapiens, UniProt Q00613 1-529); conditions: protein: recombinant; tags: N-terminal GST; chain copies: 3; dsDNA, one strand shown
Chain of HSF1 (Q00613 whole entry): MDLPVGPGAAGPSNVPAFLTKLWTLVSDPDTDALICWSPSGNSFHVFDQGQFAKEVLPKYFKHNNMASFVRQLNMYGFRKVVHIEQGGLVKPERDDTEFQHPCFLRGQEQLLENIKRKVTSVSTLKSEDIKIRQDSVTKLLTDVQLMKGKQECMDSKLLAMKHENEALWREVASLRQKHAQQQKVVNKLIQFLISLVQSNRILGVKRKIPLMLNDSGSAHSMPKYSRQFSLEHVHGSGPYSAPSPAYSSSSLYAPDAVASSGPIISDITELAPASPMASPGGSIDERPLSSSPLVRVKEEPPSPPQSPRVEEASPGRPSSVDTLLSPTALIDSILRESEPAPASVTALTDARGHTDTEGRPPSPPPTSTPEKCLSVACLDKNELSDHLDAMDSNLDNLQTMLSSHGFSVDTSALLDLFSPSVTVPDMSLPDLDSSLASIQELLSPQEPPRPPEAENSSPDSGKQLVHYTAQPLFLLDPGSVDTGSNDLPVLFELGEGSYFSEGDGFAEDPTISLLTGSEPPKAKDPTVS
In short: as §1

SPIC = biological target: T2, SPIC (Homo sapiens, UniProt Q8N5J4 1-248); conditions: protein: recombinant; tags: N-terminal GST; dsDNA, one strand shown
T2 sequence: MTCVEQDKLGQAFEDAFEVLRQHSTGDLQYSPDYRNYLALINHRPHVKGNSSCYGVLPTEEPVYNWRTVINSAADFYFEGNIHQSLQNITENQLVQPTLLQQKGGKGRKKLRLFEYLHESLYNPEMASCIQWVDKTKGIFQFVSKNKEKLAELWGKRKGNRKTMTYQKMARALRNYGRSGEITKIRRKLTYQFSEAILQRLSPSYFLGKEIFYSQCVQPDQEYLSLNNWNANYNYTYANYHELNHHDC
In short: as §1

ELK4 = biological target: T3, ELK4 (Homo sapiens, UniProt P28324-2 1-405); conditions: protein: recombinant; tags: N-terminal GST; dsDNA, one strand shown
T3 sequence: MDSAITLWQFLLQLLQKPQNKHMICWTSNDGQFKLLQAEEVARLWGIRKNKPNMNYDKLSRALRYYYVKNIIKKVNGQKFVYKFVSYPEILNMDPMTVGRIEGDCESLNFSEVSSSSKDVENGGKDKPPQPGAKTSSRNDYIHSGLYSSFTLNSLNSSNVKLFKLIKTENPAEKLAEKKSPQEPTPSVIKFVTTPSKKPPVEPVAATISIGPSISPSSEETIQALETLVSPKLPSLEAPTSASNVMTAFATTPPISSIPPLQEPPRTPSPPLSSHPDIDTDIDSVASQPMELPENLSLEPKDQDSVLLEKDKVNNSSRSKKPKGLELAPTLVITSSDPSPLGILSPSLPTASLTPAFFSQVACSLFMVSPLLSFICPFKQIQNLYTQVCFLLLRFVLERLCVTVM
In short: as §1

ETV2 = biological target: T4, ETV2 (Homo sapiens, UniProt O00321 1-342); conditions: protein: recombinant; tags: N-terminal GST; dsDNA, one strand shown
T4 sequence: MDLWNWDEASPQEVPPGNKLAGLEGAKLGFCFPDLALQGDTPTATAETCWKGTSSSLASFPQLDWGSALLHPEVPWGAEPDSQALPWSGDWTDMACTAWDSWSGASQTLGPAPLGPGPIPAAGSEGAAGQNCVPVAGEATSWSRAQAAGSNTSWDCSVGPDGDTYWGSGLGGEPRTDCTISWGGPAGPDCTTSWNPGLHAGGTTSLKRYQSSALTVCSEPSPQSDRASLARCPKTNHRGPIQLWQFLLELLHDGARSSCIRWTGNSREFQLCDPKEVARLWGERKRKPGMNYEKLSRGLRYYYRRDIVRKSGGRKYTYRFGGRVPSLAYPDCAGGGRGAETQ
In short: as §1

CRX = CRX (Homo sapiens, UniProt O43186 1-299); conditions: protein: recombinant; tags: N-terminal GST; dsDNA, one strand shown
Chain of CRX (O43186 whole entry): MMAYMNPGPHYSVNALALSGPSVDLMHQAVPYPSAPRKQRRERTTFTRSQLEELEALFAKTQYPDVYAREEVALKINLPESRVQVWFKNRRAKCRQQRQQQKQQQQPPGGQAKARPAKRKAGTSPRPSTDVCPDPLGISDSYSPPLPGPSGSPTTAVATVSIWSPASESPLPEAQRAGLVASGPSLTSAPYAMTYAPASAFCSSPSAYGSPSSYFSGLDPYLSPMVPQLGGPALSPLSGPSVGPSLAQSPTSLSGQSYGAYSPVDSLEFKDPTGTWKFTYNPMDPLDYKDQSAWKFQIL
In short: as §1

ETV1 = ETV1 (Homo sapiens, UniProt P50549 1-477); conditions: protein: recombinant; tags: N-terminal GST; dsDNA, one strand shown
Chain of ETV1 (P50549 whole entry): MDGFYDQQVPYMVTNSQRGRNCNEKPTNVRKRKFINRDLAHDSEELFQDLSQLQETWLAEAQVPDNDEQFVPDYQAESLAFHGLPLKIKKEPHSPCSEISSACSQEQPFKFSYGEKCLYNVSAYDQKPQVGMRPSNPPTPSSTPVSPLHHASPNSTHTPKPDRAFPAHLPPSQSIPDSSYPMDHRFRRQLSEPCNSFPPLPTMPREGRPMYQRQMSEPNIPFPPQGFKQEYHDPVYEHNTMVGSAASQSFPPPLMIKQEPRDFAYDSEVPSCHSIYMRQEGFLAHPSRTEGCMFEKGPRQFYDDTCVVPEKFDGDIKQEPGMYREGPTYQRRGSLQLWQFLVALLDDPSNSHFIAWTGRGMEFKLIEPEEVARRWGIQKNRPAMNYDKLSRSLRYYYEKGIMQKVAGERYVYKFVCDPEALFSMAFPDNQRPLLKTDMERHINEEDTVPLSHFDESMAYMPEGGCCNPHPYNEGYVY
In short: as §1

ERF = biological target: T5, ERF (Homo sapiens, UniProt P50548 1-548); conditions: protein: recombinant; tags: N-terminal GST; dsDNA, one strand shown
T5 sequence: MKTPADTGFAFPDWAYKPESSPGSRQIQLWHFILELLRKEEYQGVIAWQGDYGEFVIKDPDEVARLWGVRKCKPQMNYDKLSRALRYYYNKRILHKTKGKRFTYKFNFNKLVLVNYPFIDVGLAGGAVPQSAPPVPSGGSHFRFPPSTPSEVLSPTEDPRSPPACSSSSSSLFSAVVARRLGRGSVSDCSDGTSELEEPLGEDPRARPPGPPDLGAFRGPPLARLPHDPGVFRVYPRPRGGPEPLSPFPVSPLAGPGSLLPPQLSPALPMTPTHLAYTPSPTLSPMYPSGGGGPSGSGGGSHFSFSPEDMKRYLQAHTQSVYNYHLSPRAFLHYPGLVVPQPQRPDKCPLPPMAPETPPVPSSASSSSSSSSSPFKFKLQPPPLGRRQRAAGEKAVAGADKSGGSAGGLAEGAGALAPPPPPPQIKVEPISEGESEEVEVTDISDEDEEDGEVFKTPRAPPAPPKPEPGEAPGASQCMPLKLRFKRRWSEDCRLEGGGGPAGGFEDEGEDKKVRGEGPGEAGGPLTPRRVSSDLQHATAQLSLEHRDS
In short: as §1

ETV3L = biological target: T6, ETV3L (Homo sapiens, UniProt Q6ZN32 1-361); conditions: protein: recombinant; tags: N-terminal GST; dsDNA, one strand shown
T6 sequence: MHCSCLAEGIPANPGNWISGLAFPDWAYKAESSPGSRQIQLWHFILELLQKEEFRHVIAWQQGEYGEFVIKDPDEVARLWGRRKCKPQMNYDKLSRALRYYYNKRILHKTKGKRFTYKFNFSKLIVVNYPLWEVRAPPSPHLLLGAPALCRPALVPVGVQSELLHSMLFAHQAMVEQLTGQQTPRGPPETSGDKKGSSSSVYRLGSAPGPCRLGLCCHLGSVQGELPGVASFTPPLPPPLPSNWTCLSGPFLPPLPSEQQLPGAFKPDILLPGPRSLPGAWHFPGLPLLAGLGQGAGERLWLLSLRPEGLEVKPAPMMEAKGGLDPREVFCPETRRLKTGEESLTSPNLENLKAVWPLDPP
In short: as §1

ETS2 = biological target: T7, ETS2 (Homo sapiens, UniProt P15036 1-469); conditions: protein: recombinant; tags: N-terminal GST; dsDNA, one strand shown
T7 sequence: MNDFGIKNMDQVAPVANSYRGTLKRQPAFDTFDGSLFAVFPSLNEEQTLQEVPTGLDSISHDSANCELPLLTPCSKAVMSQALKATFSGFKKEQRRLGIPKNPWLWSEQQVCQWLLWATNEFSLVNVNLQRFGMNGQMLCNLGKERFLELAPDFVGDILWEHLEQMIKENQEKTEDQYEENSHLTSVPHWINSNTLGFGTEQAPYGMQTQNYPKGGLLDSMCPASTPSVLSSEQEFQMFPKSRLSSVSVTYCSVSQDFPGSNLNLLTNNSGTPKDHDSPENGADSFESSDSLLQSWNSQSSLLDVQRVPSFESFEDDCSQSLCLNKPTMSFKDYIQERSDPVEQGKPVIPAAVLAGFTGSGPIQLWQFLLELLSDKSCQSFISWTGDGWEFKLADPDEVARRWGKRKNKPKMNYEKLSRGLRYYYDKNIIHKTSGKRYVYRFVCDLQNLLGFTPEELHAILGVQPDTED
In short: as §1

SPDEF = biological target: T8, SPDEF (Homo sapiens, UniProt O95238 1-335); conditions: protein: recombinant; tags: N-terminal GST; dsDNA, one strand shown
T8 sequence: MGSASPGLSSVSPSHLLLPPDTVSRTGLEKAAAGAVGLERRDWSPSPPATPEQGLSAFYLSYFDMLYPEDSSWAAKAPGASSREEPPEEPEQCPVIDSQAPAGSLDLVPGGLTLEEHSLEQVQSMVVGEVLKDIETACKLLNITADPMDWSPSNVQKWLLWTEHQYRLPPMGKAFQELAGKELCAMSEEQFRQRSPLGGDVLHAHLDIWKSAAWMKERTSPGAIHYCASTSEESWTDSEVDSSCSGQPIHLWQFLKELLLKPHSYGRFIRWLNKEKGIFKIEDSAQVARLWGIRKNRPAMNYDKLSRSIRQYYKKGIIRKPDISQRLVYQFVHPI
In short: as §1

ETV7 = biological target: T9, ETV7 (Homo sapiens, UniProt Q9Y603 1-341); conditions: protein: recombinant; tags: N-terminal GST; dsDNA, one strand shown
T9 sequence: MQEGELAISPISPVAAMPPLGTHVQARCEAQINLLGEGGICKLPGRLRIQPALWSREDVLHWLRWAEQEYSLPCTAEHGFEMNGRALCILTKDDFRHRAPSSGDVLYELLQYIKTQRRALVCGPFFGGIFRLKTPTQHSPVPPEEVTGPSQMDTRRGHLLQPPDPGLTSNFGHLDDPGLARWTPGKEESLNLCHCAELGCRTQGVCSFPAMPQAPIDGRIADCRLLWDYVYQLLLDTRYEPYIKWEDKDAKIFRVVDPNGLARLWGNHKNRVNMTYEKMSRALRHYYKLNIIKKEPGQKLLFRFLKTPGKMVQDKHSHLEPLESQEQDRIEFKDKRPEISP
In short: as §1

ELF5 = biological target: T10, ELF5 (Homo sapiens, UniProt Q9UKW6-2 1-255); conditions: protein: recombinant; tags: N-terminal GST; dsDNA, one strand shown
T10 sequence: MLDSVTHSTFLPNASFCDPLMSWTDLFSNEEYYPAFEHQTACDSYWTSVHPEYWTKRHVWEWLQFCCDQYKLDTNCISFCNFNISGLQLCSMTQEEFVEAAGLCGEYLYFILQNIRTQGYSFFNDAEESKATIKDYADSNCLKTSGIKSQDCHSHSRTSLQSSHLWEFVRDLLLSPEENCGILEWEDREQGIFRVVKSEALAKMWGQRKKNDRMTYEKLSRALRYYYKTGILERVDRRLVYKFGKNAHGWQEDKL
In short: as §1

ETV3 = biological target: T11, ETV3 (Homo sapiens, UniProt P41162-2 1-143); conditions: protein: recombinant; tags: N-terminal GST; dsDNA, one strand shown
T11 sequence: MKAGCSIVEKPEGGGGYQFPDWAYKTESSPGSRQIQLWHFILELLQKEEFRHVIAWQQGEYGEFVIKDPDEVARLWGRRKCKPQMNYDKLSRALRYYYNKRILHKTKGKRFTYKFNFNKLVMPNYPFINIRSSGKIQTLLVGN
In short: as §1

ETV6 = ETV6 (Homo sapiens, UniProt P41212 1-452); conditions: protein: recombinant; tags: N-terminal GST; dsDNA, one strand shown
Chain of ETV6 (P41212 whole entry): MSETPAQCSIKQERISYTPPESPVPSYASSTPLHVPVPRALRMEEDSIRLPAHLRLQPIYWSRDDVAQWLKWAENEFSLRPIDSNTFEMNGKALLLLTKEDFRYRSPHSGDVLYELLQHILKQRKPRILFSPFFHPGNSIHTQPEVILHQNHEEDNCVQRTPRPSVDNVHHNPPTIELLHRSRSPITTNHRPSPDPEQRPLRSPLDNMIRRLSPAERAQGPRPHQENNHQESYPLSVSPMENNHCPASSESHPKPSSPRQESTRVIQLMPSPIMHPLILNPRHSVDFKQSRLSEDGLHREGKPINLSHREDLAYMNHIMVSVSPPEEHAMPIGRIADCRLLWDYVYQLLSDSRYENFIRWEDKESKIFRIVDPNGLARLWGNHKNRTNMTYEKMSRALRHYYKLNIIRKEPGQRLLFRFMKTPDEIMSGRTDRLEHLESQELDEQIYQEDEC
In short: as §1

ELF4 = ELF4 (Homo sapiens, UniProt Q99607 1-663); conditions: protein: recombinant; tags: N-terminal GST; dsDNA, one strand shown
Chain of ELF4 (Q99607 whole entry): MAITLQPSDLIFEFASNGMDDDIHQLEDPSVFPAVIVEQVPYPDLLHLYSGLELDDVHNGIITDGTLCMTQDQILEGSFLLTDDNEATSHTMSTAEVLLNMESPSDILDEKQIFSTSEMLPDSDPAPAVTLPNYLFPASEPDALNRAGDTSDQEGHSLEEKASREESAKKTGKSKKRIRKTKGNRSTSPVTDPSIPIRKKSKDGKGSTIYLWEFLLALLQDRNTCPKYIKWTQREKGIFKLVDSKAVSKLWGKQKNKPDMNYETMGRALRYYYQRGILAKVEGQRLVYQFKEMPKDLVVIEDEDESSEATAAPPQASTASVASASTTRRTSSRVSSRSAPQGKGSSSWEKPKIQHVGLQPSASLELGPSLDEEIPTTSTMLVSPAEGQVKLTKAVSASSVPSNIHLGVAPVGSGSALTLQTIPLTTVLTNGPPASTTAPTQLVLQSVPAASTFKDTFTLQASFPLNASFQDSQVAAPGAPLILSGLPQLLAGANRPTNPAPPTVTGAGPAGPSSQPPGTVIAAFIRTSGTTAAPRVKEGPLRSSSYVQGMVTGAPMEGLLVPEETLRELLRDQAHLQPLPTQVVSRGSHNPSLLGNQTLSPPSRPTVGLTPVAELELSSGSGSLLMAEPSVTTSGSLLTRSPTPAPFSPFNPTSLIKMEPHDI
In short: as §1

ELF3 = biological target: T12, ELF3 (Homo sapiens, UniProt P78545 1-371); conditions: protein: recombinant; tags: N-terminal GST; dsDNA, one strand shown
T12 sequence: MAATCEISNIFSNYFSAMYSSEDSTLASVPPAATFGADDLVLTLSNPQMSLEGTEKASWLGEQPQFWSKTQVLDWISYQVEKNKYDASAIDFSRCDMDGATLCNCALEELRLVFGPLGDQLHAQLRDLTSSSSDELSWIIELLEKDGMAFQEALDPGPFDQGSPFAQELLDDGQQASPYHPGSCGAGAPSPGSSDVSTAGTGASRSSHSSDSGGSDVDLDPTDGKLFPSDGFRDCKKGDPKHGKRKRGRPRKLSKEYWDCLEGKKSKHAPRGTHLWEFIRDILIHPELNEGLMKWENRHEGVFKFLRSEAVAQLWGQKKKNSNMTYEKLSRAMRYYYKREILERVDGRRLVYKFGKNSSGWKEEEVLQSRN
In short: as §1

TAACGG
binding signal (FEV): 1.1 fold enrichment (6-mer frequency, TF over GST control)
binding signal (ETV5): 1.09 fold enrichment (6-mer frequency, TF over GST control)
binding signal (HSF1): 1.03 fold enrichment (6-mer frequency, TF over GST control)
binding signal (SPIC): 1.07 fold enrichment (6-mer frequency, TF over GST control)
binding signal (ELK4): 1.02 fold enrichment (6-mer frequency, TF over GST control)
binding signal (ETV2): 1.11 fold enrichment (6-mer frequency, TF over GST control)
binding signal (CRX): 1.21 fold enrichment (6-mer frequency, TF over GST control)
binding signal (ETV1): 1.04 fold enrichment (6-mer frequency, TF over GST control)
binding signal (ERF): 1.04 fold enrichment (6-mer frequency, TF over GST control)
binding signal (ETV3L): 1.04 fold enrichment (6-mer frequency, TF over GST control)
binding signal (ETS2): 1.1 fold enrichment (6-mer frequency, TF over GST control)
binding signal (SPDEF): 1.1 fold enrichment (6-mer frequency, TF over GST control)
binding signal (ETV7): 1.06 fold enrichment (6-mer frequency, TF over GST control)
binding signal (ELF5): 1.07 fold enrichment (6-mer frequency, TF over GST control)
binding signal (ETV3): 1.1 fold enrichment (6-mer frequency, TF over GST control)
binding signal (ETV6): 1.14 fold enrichment (6-mer frequency, TF over GST control)

GGAACA
binding signal (FEV): 1.01 fold enrichment (6-mer frequency, TF over GST control)
binding signal (ETV5): 1.16 fold enrichment (6-mer frequency, TF over GST control)
binding signal (HSF1): 1.32 fold enrichment (6-mer frequency, TF over GST control)
binding signal (SPIC): 1.1 fold enrichment (6-mer frequency, TF over GST control)
binding signal (ELF4): 1 fold enrichment (6-mer frequency, TF over GST control)
binding signal (ETV2): 1.11 fold enrichment (6-mer frequency, TF over GST control)
binding signal (ELF3): 1.09 fold enrichment (6-mer frequency, TF over GST control)
binding signal (ETV1): 1.08 fold enrichment (6-mer frequency, TF over GST control)
binding signal (ERF): 1.01 fold enrichment (6-mer frequency, TF over GST control)
binding signal (ETV3L): 1.07 fold enrichment (6-mer frequency, TF over GST control)
binding signal (ETS2): 1.08 fold enrichment (6-mer frequency, TF over GST control)
binding signal (SPDEF): 1.15 fold enrichment (6-mer frequency, TF over GST control)
binding signal (ETV7): 1.03 fold enrichment (6-mer frequency, TF over GST control)
binding signal (ELF5): 1.28 fold enrichment (6-mer frequency, TF over GST control)
binding signal (ETV3): 1.14 fold enrichment (6-mer frequency, TF over GST control)
binding signal (ETV6): 1.02 fold enrichment (6-mer frequency, TF over GST control)
